Test [1] can be described thus: E. coli DRC41 culture turbidity changes, primary screen, E. coli filamentation inducer project, strain DRC41, OD650, 48 h (AID 1152).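 Note: E. coli MC1000 strain DRC41 lacking acrAB efflux pump and sulA.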 Particulars: E. coli DRC41 (acrAB sulA), higher = more signal, called active from +8 up or from −8 down.
A short description of test [2]: small-molecule binders of probe aLefty1, primary screen, biochemical, small-molecule microarray, 635/667 nm fluorescence (AID 1153).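 Note: score merges spot fluorescence with signal-to-noise ratio from the scanned slide images.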 Particulars: higher = more signal.
The nature of test [3]: PSAC antagonists in infected red cells, primary screen, cell-based, P. falciparum Indochina, OD700, 1 h (AID 1154). Particulars: P. falciparum Indochina infected RBC osmotic lysis, higher = more signal, called active from +8 up or from −8 down.
The nature of test [4]: PSAC antagonists in infected red cells, primary screen, cell-based, P. falciparum Indochina, OD700, 2 h (AID 1155).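 Note: lysis reports solute entry through the parasite surface anion channel PSAC; channel blockers reduce lysis of infected cells.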 The note with it: P. falciparum Indochina infected erythrocytes, osmotic lysis OD700; higher = more signal, called active from +8 up or from −8 down.
A short description of test [5]: osmotic lysis modulators in infected erythrocytes, primary screen, PSAC antagonist project, cell-based, P. falciparum Indochina, OD700, 3 h (AID 1156). Particulars: higher = more signal, called active from +8 up or from −8 down.
Test [6] in a line: PSAC antagonists in infected red cells, primary screen, cell-based, P. falciparum Indochina, OD700, 18 h (AID 1157). The note with it: P. falciparum Indochina infected erythrocytes, osmotic lysis OD700, 18 h; higher = more signal, called active from +8 up or from −8 down.
Test [7] can be described thus: modulators of S6 phosphorylation in cells, primary screen, cell-based, A549, cytoblot, luminescence, serum-stimulated (AID 1158).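 Note: serum-stimulated A549 lung adenocarcinoma cells; signal is phosphorylated S6 detected by cytoblot immunostaining with HRP secondary.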 Particulars: A549 phospho-S6 cytoblot, 5 h, higher = more signal.
Test [8] addresses NADPH oxidase 2 (Homo sapiens) (UniProt P04839). The test is described as follows: NOX2-dependent H2O2 signal modulators, primary screen, NOX inhibitor project, cell-based, HEK293-NOX2, PMA-stimulated, Amplex Red fluorescence (AID 1159). Note: test concentration not given here. Particulars: 45 min, higher = more signal, called active from +8 up or from −8 down.
Test [9] has as its target NADPH oxidase 4 (Homo sapiens) (UniProt Q9NPH5). In words: NOX4-dependent H2O2 signal modulators, primary screen, NOX inhibitor project, cell-based, HEK293-NOX4, tetracycline-induced, Amplex Red fluorescence (AID 1160). The note with it: 45 min, higher = more signal, called active from +8 up or from −8 down.
In test [10] the target is NADPH oxidase 5 (Homo sapiens) (UniProt Q96PH1). The test is described as follows: NOX5-dependent H2O2 signal modulators, primary screen, NOX inhibitor project, cell-based, HEK293-NOX5, Amplex Red fluorescence (AID 1161). Particulars: HEK293-NOX5, ionomycin, 45 min, higher = more signal.
The nature of test [11]: A549 cell viability effects, profiling panel, calcein-AM fluorescence, 48 h, basal (AID 1162). Note: test concentration not given here. The note with it: higher = more signal.
Test [12] can be described thus: adipocyte viability effects, profiling panel, cell-based, 3T3-L1 adipocytes, calcein-AM fluorescence, 48 h, basal (AID 1163). Note: test concentration not given here. Particulars: 3T3-L1 adipocytes viability, higher = more signal.
Test [13] is described as follows: HepG2 cell viability effects, profiling panel, calcein-AM fluorescence, 48 h, basal (AID 1164). Note: test concentration not given here. Particulars: higher = more signal.
A short description of test [14]: MM1S cell viability effects, profiling panel, calcein-AM fluorescence, 48 h, basal (AID 1165).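 Note: viability of MM1S multiple myeloma cells under basal unstimulated conditions; test concentration not given here.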 Particulars: higher = more signal.
Test [15] is described as follows: basal RPMI8226 viability, no added stimulus, profiling panel, cell-based, calcein-AM fluorescence, 48 h, PK04 Diversity Set (AID 1166).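 Note: cells grown under basal conditions without added stimulus; test concentration not given here.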 Particulars: RPMI8226 myeloma viability, higher = more signal.
Test [16] is described as follows: basal HepG2 mitochondrial membrane potential changes, profiling panel, cell-based, JC-1 fluorescence, 24 h, 100 nL compound (AID 1167). Note: test concentration not given here. The note with it: higher = more signal.
Test [17] can be described thus: basal 3T3-L1 adipocyte mitochondrial potential changes, profiling panel, cell-based, JC-1 fluorescence, 3T3-L1 adipocytes, 24 h, 100 nL compound (AID 1168). Note: test concentration not given here. The note with it: JC-1 mitochondrial fluorescence, higher = more signal, called active from +8 up or from −8 down.
The nature of test [18]: basal RPMI8226 mitochondrial membrane potential changes, profiling panel, cell-based, JC-1 fluorescence, 24 h, 100 nL compound (AID 1169). Note: test concentration not given here. Particulars: RPMI8226 myeloma, JC-1 mitochondrial potential fluorescence, higher = more signal.
A short description of test [19]: basal MM1S mitochondrial membrane potential changes, profiling panel, cell-based, JC-1 fluorescence, 24 h, 100 nL compound (AID 1170). Note: test concentration not given here. Particulars: higher = more signal.
The nature of test [20]: A549 lung cancer cell viability effects, profiling panel, resazurin fluorescence, 24 h, PK04 Diversity Set (AID 1171). Note: test concentration not given here. The note with it: higher = more signal, called active from +8 up or from −8 down.

Activity calls are given as the source filed them.

Sequence of NADPH oxidase 2 (Homo sapiens) (P04839 whole entry, looked up): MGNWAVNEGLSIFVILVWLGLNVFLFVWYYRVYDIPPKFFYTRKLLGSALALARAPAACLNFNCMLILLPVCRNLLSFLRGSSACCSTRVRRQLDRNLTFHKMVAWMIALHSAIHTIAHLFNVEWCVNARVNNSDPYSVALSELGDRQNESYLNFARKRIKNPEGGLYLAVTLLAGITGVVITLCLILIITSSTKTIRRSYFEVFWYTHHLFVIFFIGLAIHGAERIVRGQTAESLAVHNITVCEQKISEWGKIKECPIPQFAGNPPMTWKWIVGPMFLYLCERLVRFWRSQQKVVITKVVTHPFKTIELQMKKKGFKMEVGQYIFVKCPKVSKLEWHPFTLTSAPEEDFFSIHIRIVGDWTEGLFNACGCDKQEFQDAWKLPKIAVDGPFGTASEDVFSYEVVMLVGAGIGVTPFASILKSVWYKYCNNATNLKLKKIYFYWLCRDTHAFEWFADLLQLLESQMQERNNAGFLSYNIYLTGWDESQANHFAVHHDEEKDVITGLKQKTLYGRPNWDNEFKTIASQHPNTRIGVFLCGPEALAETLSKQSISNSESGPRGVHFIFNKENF
Sequence of NADPH oxidase 4 (Homo sapiens) (Q9NPH5 whole entry, looked up): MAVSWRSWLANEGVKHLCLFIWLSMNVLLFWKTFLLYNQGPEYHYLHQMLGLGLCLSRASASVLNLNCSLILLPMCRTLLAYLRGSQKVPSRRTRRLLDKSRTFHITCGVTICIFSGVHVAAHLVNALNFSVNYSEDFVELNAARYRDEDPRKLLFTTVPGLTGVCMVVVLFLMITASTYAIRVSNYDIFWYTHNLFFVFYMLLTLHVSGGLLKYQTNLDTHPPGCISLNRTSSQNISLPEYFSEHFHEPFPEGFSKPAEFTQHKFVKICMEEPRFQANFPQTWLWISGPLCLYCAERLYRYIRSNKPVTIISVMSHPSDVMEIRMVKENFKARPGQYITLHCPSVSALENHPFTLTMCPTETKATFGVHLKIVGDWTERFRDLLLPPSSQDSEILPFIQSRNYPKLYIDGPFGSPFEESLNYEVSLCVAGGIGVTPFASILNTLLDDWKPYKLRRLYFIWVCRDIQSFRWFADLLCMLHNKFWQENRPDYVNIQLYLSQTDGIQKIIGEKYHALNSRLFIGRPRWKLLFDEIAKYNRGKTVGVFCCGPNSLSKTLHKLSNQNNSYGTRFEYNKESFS
Sequence of NADPH oxidase 5 (Homo sapiens) (Q96PH1 whole entry, looked up): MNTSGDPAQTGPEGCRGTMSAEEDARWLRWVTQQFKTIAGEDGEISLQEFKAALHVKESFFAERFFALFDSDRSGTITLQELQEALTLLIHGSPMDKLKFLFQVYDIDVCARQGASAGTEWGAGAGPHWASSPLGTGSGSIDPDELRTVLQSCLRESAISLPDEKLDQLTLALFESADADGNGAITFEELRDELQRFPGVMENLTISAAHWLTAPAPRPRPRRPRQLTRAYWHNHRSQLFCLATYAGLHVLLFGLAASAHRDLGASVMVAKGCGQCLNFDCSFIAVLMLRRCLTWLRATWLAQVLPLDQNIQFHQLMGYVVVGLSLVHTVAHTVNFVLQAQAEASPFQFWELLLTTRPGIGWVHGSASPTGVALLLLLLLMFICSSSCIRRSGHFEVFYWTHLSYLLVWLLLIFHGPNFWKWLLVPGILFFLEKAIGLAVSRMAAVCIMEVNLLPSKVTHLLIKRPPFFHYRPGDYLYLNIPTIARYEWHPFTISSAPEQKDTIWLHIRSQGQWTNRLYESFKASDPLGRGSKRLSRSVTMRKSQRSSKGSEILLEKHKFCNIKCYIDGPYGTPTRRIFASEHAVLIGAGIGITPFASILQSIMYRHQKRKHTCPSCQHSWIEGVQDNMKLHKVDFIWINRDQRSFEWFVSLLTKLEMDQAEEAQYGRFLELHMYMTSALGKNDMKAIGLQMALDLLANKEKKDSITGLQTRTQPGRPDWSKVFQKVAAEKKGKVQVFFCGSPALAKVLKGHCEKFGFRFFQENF

With `C[C@]1(C(=O)NCC(F)(F)F)c2ccccc2C(=O)N(Cc2cc(F)cc(C(F)(F)F)c2)[C@H]1c1ccc(CO)cc1`, the z-score in [1] was -0.436 (inactive); in test [3] it was 4.43 (inactive); in test [4] it was -0.263 (inactive); in [5], 2.21 (inactive); in test [6], -0.682 (inactive); in test [7], 2.24. For the same compound, the z-score in [8] was -0.779 (inactive); in test [9], -2.9 (inactive); in test [10], -3.61; in test [11], -0.493; in test [12] it was 1.63; in test [13], -0.357. Also, the z-score in test [14] is -0.74; in [15], -0.308; in [16] it was 0.951; in test [17], -0.449 (inactive); in test [18], -0.494; in test [19], 0.206. Moreover, in test [20], the z-score was -0.557 (inactive). In addition, in test [2], the composite z-score was -0.355.
On to `COCCOC(=O)N1C(=O)[C@@]2(c3ccccc31)[C@H](c1ccc(O)cc1)N1[C@H](c3ccccc3)[C@H](c3ccccc3)OC(=O)[C@H]1[C@@H]2C(N)=O`, for which the z-score in [1] was 0.0672 (inactive); in test [3], 2 (inactive); in test [4], 1.18 (inactive); in [5], 1.34 (inactive); in test [6], 0.44 (inactive); in test [7], -0.0639. Also, the z-score was -0.198 (inactive) in test [8]; -0.747 (inactive) in test [9]; -0.0275 in test [10]; 0.357 in test [11]; 0.502 in test [12]; 1.75 in test [13]. The z-score was 0.936 in test [14]; 0.395 in test [15]; -0.815 in test [16]; 0.76 (inactive) in test [17]; 0.296 in test [18]; -0.971 in test [19]. The z-score in [20] was -0.83 (inactive). Also, the composite z-score in test [2] is -0.379.
As to `C=C(C)[C@@H]1CC=C(C(O)C2C=CC3C(=O)N(Cc4ccccc4)C(=O)C3N2n2cnnc2)CC1` (stereo not given in full), the z-score in [1] is -1.05 (inactive); in test [3], 1.48 (inactive); in test [4] it was -0.289 (inactive); in test [5] it was 1.28 (inactive); in test [6], -1.38 (inactive); in [7], 1.65. The z-score is -3.5 (inactive) in [8]; -2.39 (inactive) in [9]; -3.6 in test [10]; -0.675 in [11]; 0.233 in test [12]; -1.05 in [13]. Moreover, the z-score in [14] was 0.364; in [15], -0.176; in test [16] it was -0.458; in test [17], -0.403 (inactive); in test [18] it was 0.666; in test [19], -2.13. In test [20], the z-score is 0.159 (inactive). The composite z-score in test [2] was 0.298.
As to `CN(C)CCCC[C@@H]1NC(=O)[C@@H]2C[C@H](C(=O)NCc3ccc(F)cc3)[C@H](c3cccc(OCCO)c3)N2C1=O`, the z-score was -0.179 (inactive) in [1]; 5.87 (inactive) in test [3]; 0.995 (inactive) in test [4]; -1.39 (inactive) in test [5]; 0.546 (inactive) in test [6]; 0.612 in [7]. Further, the z-score in test [8] was 1.85 (inactive); in test [9], 1.37 (inactive); in test [10] it was 1.55; in test [11] it was 0.514; in test [12], -0.0506; in test [13], 0.554. Besides, the z-score was 0.731 in test [14]; 1.02 in test [15]; 2.08 in test [16]; 0.544 (inactive) in test [17]; 0.46 in test [18]; -0.749 in [19]. For the same compound, the z-score in test [20] is -0.158 (inactive). For the same compound, in test [2], the composite z-score amounted to 0.19.
Turning to `O=C1C2C=CC(C(O)C3CC=CCC3)N(n3cnnc3)C2C(=O)N1Cc1ccccc1` (stereo not given), the z-score is -1.37 (inactive) in test [1]; 1.36 (inactive) in [3]; 0.585 (inactive) in test [4]; 0.576 (inactive) in test [5]; 0.388 (inactive) in test [6]; -0.792 in test [7]. Further, the z-score in test [8] is -0.621 (inactive); in [9], -1.61 (inactive); in [10] it was -1.34; in test [11], -0.563; in [12] it was -0.801; in test [13] it was 0.253. In addition, the z-score in [14] is -0.379; in test [15] it was -0.255; in test [16] it was -0.937; in test [17] it was -0.132 (inactive); in [18] it was 0.46; in [19], -0.109. Besides, the z-score in test [20] was -0.62 (inactive). The compound also registered a composite z-score in test [2] of 0.0455.
